# Screen size: about 48,000 compounds; about 13,000 (27%) showed an effect of 50% or more. The list shows a part of the results.
# System: Wolbachia pipientis
# Test: Anti-Wolbachia Cell-Based Screen
# Assay type: functional
# Parameters: scale not given: in the data most compounds retested in dose-response had high values
# Details: 5 µM
row,SMILES,Percent Effect
1,CCc1nc(CNc2cc(C)nc(-c3cccnc3)n2)cs1,88.21%
2,Cc1nc(C)n(CC2CCCN(CCC(=O)N3CCOCC3)C2)n1 (centres undefined),132.9%
3,Cc1cnc(C)c(N2CCCC(CO)(Cc3ccccc3C)C2)n1 (centres undefined),-4.771%
4,CC(C)OC[C@H]1CCC[C@]12CN(C(=O)C1CCOCC1)CCO2,106.2%
5,CCn1ncnc1C(C)Nc1cc(C2CC2)ncn1 (centres undefined),83.57%
6,CCS(=O)(=O)Nc1ccn(Cc2cccc(Cl)c2)n1,-21.52%
7,CN1CCC(n2nc(CC3CC3)nc2-c2ccc(F)cc2Cl)CC1,106.3%
8,CN(c1ccncn1)C1CC2(CCN(C(=O)Cc3cccs3)C2)C1 (centres undefined),98.18%
9,Cc1ccc(N2C[C@H]3OCC[C@H]3[C@H](C(=O)NC3CCC3)C2)nn1,-15.47%
10,Cc1ncc(-c2nc3cc(S(=O)(=O)N4CCCC4)ccc3n2C)cn1,-2.365%
11,CCOCC(O)CN1CCN(C(=O)c2ccc(OC)cc2F)CC1 (centres undefined),5.863%
12,O=C(O)C(F)(F)F.O=C(c1ccco1)N1CCCC2(CN(Cc3cccs3)CCO2)C1 (centres undefined),7.002%
13,N#Cc1ccc(N2CCCN(C(=O)CC3CCCO3)CC2)cc1 (centres undefined),5.693%
14,CC(c1nc(C2CC2)no1)N1CCN(Cc2cccc(C#N)c2)CC1 (centres undefined),-8.29%
15,COCc1nc(CN2C(=O)OC[C@@H]2C(C)C)no1,7.812%
16,COc1ccc([C@@H]2CN(C(=O)CS(C)(=O)=O)C[C@H]2NC(C)=O)cc1,-2.286%
17,O=C([C@@H]1CCCN1c1nccc(Nc2ccccc2)n1)N1CCCCC1,107.6%
18,CN1CCCC1c1ccnc(-c2ccccn2)n1 (centres undefined),114%
19,CCS(=O)(=O)N1CCc2onc(CNc3ncccn3)c2C1,3.304%
20,c1ccc(Cc2nc(CNC3CCC4(CCNCC4)CC3)no2)cc1,94.06%
21,COc1ccccc1OCc1cc(C(=O)NC[C@@H]2CCCN2)n[nH]1,-26.39%
22,COc1ccc(C(=O)N2CCC(Oc3cccc(C)c3)(C(=O)O)CC2)o1,-1.031%

row,SMILES,Percent Effect
1,CCC(C)C(=O)NCCCn1nc(C)cc1C (centres undefined),119.6%
2,O=C(COCC1CC1)Nc1cc(-c2ccc(Br)s2)n[nH]1,-5.562%
3,CCn1ccc(-c2cc(NCCCOc3ccccc3C)nc(C)n2)n1,161.9%
4,CC1CCN(C(CNC(=O)Cn2cccn2)c2cccs2)CC1 (centres undefined),-3.451%
5,Cc1ccc(CCCC(=O)N2CC(=O)Nc3cccnc32)s1,-7.748%
6,COC[C@@H]1CCC[C@@]12CN(C(=O)C1CCOCC1)CCO2,108.7%
7,CCc1nc(NS(=O)(=O)c2ccc(C)cc2Cl)no1,-7.333%
8,CC(=O)N1Cc2nccn2CC(CNC(=O)c2cnccn2)C1 (centres undefined),-28.44%
9,Cc1cc(N2CCCN(C(=O)Cc3csc(C)n3)CC2)ccn1,-22.63%
10,CC(C)(CNC(=O)C1(c2cccc(Br)c2)CCOCC1)C(=O)O,-13.82%
11,Cc1ccccc1CNC(=O)CN1CCN(Cc2nccn2C)CC1,7.197%
12,O=C(NCC1CC(=O)N(CCc2ccccc2)C1)c1ccc[nH]1 (centres undefined),-4.58%
13,O=C(N1CCCC1)N1CCC[C@]2(C[C@@H](OCc3ccncc3)CO2)C1.O=C(O)C(F)(F)F,-0.7527%
14,COCCN1C(=O)CO[C@H]2CN(Cc3cccc(OC)c3F)C[C@@H]21,149.6%
15,Cc1cc(C)cc(CN2CCN(Cc3cc(C#N)n(C)c3)CC2=O)c1,-7.638%
16,CCc1nnc2sc(-c3cc(C(C)C)n[nH]3)nn12,154.2%
17,O=C(CCn1nc(C(=O)Nc2ccccc2)ccc1=O)Nc1nccs1,112.6%
18,COCCNC(=O)CN1CCN(c2nc3cc(C)ccc3o2)CC1,-13.48%
19,Cc1nc(C)n(CCNC2CCN(c3ncnc4c(C)csc34)CC2)n1,-4.781%
20,Cc1cnn(CC2CN(Cc3nc4ccccc4s3)CCO2)c1 (centres undefined),112.2%
21,NC(=O)C1CN(C(=O)c2ccc(F)cc2)CCN1CCc1ccccc1 (centres undefined),127.4%
22,CNC(=O)c1cccc(NCCOc2ccc(CC#N)cc2)c1C,12.16%

row,SMILES,Percent Effect
1,CC(O)CN1CCC(CNCc2cccc(Br)c2)CC1 (centres undefined),7.461%
2,CCc1noc(C)c1C(=O)N1CCCC1c1c(C)nn(C)c1OC (centres undefined),-9.828%
3,COc1ccccc1[C@@H]1CN(C(=O)c2csc(C)n2)C[C@H]1C(=O)O,-8.955%
4,CCN(C)S(=O)(=O)c1c(F)cc(NC(C)=O)cc1F,15.35%
5,CCC1CCCCCN1C(=O)c1ccc(N2CCC(O)CC2)cc1 (centres undefined),94.71%
6,Cc1ccc(-c2nc(CN(Cc3cccs3)C3CCS(=O)(=O)C3)cs2)o1 (centres undefined),4.898%
7,Cc1ccoc1C(=O)N1CCC(n2cc(CO)nn2)CC1,-7.426%
8,CC(NCc1cccnc1)c1cc2c(cc1Br)OCCO2 (centres undefined),-3.161%
9,CN(Cc1nnc(C2CC2)o1)C(c1ccc(F)cc1)c1cccnc1 (centres undefined),14.1%
10,COCC(C)NCc1ccc2[nH]c(C)c(C)c2c1 (centres undefined),5.235%
11,CN(C)c1nccc(CNS(=O)(=O)c2ccc(F)c(Cl)c2)n1,-4.41%
12,CCn1nnc2c1C(COCCN(C)C)CN(Cc1ccc(C)s1)C2.O=C(O)C(F)(F)F.O=C(O)C(F)(F)F (centres undefined),104.1%
13,CCN1CCN(S(=O)(=O)c2cn(C(C)C)cn2)c2ccccc21,-8.79%
14,COc1ncccc1CN1CCc2[nH]nc(C(=O)N3CCCC3C)c2C1.O=C(O)C(F)(F)F.O=C(O)C(F)(F)F (centres undefined),4.676%
15,CCOCc1cncc2c1CCN(C(=O)c1cscn1)C2.O=C(O)C(F)(F)F,95.41%
16,CCc1ccc(CN2C[C@H](OCC(=O)N(C)C)[C@H]3COC[C@H]32)o1.O=C(O)C(F)(F)F,117.7%
17,COc1ccc(C)cc1-c1[nH]c2ccccc2c1C(=O)O,86.15%
18,CCc1ccc(CN2CCN(C(=O)C(C)C)[C@@H]3CS(=O)(=O)C[C@@H]32)cc1,-2.722%
19,Fc1ccc(CN2CCC(c3nccnc3-n3ccnc3)CC2)cc1,-7.393%
20,CCSc1ccc(C(C)NC(=O)CNS(C)(=O)=O)cc1 (centres undefined),4.212%
21,Cc1ncccc1C(=O)NCc1ccccc1CN(C)Cc1ccco1,15.52%
22,C[C@@H]1CN(Cc2nc(C(N)=O)no2)CC[C@@]1(O)C1CCOCC1,-5.887%

row,SMILES,Percent Effect
1,CCn1ccnc1SCCn1cnc2ccsc2c1=O,-20.68%
2,OC(CN1CC(n2cccn2)C1)c1ccc2c(c1)OCCO2 (centres undefined),-60.78%
3,Cc1cc2ncc(C(C)NCc3cccnc3)c(C)n2n1 (centres undefined),0.9631%
4,CN(C)c1ncc2c(n1)C1(CCN(Cc3ccccc3F)C1)COC2.O=C(O)C(F)(F)F (centres undefined),-3.722%
5,Cc1nc(CCC(=O)N2Cc3cnc(-c4ccccc4)nc3C2)n[nH]1,-6.082%
6,COCCN(C)CCN1CC2(CCN(C3CCCNC3)CC2)OC1=O (centres undefined),-6.573%
7,CC(C)(C(=O)NCCCC(N)=O)c1cccc(Br)c1,6.793%
8,COc1ccc(C(=O)N2CCN(C(=O)CCCc3cn[nH]c3)CC2)cc1,-2.583%
9,CCN1C(=O)C[C@@H]2[C@@H]1CCN2S(=O)(=O)c1ccccc1,-17.79%
10,NC(=O)CC1CCN(S(=O)(=O)N2CCCC2c2ccco2)CC1 (centres undefined),-25.34%
11,CCOCc1ncn2c1CN(C(=O)Nc1cccc(F)c1)CC2,101.4%
12,Cc1ccnc(C(NC(=O)c2ncoc2C)C2CC2)n1 (centres undefined),-4.451%
13,Cc1ncncc1C(=O)N1CCCC(Cc2nccs2)C1 (centres undefined),112.8%
14,COCCn1ccc2cc(NC(=O)COC)ccc21,1.286%
15,Cc1ncc(CN(C)C(=O)c2ccc3c(c2O)OC(C)(C)C3)s1,-9.378%
16,COc1ccc(Cl)cc1-c1cc(NC(=O)CNC(=O)C2CC2)[nH]n1,-9.759%
17,COCC(=O)N1CCC2(CC1)CC(=O)N(Cc1ccc(Cl)cc1)C2,-7.837%
18,Cc1ccc(CN(CCN(C)C)Cc2nc3ccccc3[nH]2)s1,-0.2455%
19,c1ccc(-n2cc(CNC3CCc4ncnn4C3)cn2)cc1 (centres undefined),107.7%
20,CN1CCC(N2CCOC[C@H]2c2nc(C(C)(C)C)c[nH]2)CC1,-19.67%
21,Cc1ccc(-c2nc(CN3CCOCS3(=O)=O)c(C)o2)cc1,-5.038%
22,Cc1nc(-c2ccco2)ccc1C(=O)N1CCCC1Cn1cccn1 (centres undefined),-3.884%

row,SMILES,Percent Effect
1,CN(Cc1nncn1C)c1nccc(N2CCC(O)CC2)n1,2.442%
2,COC(=O)c1ccc(C(=O)NCC2(O)CCOCC2)cc1,130.4%
3,CCc1nc2n(n1)CC(NCc1nc3ccccc3o1)CC2 (centres undefined),-13.4%
4,O=C(Nc1ccccc1)N1C[C@@H]2OCCN(C(=O)c3ccco3)[C@@H]2C1,7.532%
5,CCc1c(C)nc2n(c1=O)CC(C(=O)Nc1ncccc1C)CS2 (centres undefined),124.5%
6,CC(C)NS(=O)(=O)c1cc(C(=O)O)cc(-c2ccccc2CO)c1,11.88%
7,Cc1ccccc1-c1ncc(CNCc2csc(C(C)C)n2)s1,-1.637%
8,CC(C)c1noc(C(C)N2CCN(CCO)CC2)n1 (centres undefined),-1.52%
9,CS(=O)(=O)N1CCCC(C(=O)Nc2cnn(Cc3ccc(F)cc3)c2)C1 (centres undefined),99.84%
10,O=C(CCc1ccc(O)cc1)N1CCC(Cc2ccc(CO)cc2)C1 (centres undefined),-11.56%
11,O=C(c1ccc2cc[nH]c2c1)N1CCC(Nc2cccnn2)CC1,107.6%
12,c1ccc(CN2C[C@@H]3CC[C@H](C2)N(Cc2nnc(C4CC4)o2)C3)cc1,-6.562%
13,CN(C)C(=O)CO[C@H]1CO[C@@]2(CCN(S(C)(=O)=O)C2)C1,-10.41%
14,Cc1ncc(CNC(C)(C)CO)c2cc(C(=O)c3ccc(Br)cc3)oc12,82.9%
15,O=C(c1ccccc1)N1CC2(CCNC2)OCc2ccccc21 (centres undefined),116.8%
16,CCOC1CCN(C(=O)c2cnn(-c3ccccc3Cl)c2)CC1,-5.801%
17,Cc1ncsc1CNC(=O)N(Cc1ccccc1)CC(C)(C)O,-10.76%
18,N#Cc1ccc(CC(=O)N2CCC(Nc3cccnn3)CC2)cc1,101.7%
19,Cc1nn(C)c(C)c1C1COCCN1C(=O)NC1CC1 (centres undefined),-3.324%
20,O=C(c1ccc2c(c1)CCC2)N1CCN(c2ccc(Cl)cn2)CC1,-15.66%
21,CN(C)S(=O)(=O)N1CC(c2nc(-c3ccsc3)no2)C1,-5.352%
